Sfp PPTase inh: qHTS Assay for Inhibitors of Bacillus subtilis Sfp phosphopantetheinyl transferase (PPTase); Biochemical Sfp PPTase activity, qHTS; Potency, µM, for inactives: largest response in the series, negative = inhibition, usual class: inhibitors; 310,000 compounds, 3.5% hits; 4'-phosphopantetheinyl transferase ffp (Bacillus subtilis), Q9F4F7;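 note: the enzyme is Sfp with the accession as filed and its product quenches rhodamine fluorescence; 0% = enzyme reaction without inhibitor and -100% = no enzyme wells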
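With Hepes-Na pH 7.6 buffer containing 10 mM MgCl2, Sfp (15 nM) modified BHQ-2-YbbR (12.5 uM) using rhodamine-CoA (5 uM). Two reads 30 minutes apart at 525/598 nm yielded each well's rate.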
Epigenetic reg: Quantitative High-Throughput Screen for Regulators of Epigenetic Control; murine LDR cells, GFP reporter derepression, 30 h; Potency, µM (titrated, usually from 53.9 µM), inactives show at the highest dose GFP activation, actives largely listed as activators; 280,000 compounds, 0.2% hits; AID 1865, 2009; note: % of control where 0% means no effect; nearly all actives have a fitted effect of over 60% in size
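Readout is the number of GFP-expressing murine LDR cells, counted by cytometry following washing. Cells were treated with compound for 30 h at 37 C; the stably integrated CMV-GFP locus is normally silent.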
RORg inh: qHTS for inhibitors of ROR gamma transcriptional activity | Drosophila S2 Gal4-RORgamma UAS-luciferase reporter, 20 h | Potency, µM (highest dose often 53.6 µM), for inactives: at the highest dose activity change, negative = inhibition, actives largely listed as inhibitors | 310,000 compounds, 5.4% hits; note: % is set by controls: 0 for no effect and ±100 for the full control effect; nearly all actives have a fitted effect of over 60% in size
Target sequence (P51450 whole entry, looked up, the tested form may be a part): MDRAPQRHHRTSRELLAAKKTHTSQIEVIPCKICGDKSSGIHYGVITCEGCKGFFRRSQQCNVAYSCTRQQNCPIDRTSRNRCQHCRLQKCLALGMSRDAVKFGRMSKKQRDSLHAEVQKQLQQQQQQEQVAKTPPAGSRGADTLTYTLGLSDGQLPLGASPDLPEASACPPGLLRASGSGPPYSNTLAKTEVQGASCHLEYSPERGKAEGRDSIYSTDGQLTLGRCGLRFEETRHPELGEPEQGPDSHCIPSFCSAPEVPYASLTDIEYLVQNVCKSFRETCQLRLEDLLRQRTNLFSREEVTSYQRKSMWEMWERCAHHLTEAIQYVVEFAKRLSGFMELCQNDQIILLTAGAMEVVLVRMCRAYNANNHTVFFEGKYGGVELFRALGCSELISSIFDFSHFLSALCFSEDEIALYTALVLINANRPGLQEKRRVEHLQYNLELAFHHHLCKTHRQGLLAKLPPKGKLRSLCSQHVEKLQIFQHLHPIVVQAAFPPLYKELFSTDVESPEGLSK
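Compounds are pin-transferred onto Drosophila Schneider cells expressing a copper-inducible Gal4–ROR gamma transactivation domain fusion. After 1 hr, copper sulfate is added to 700 uM final; luciferase is read 20 hr later.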
ClpP mod: qHTS Assay for Activators of ClpP | 340,000 compounds, 1.9% hits | purified B. subtilis ClpP, FRET peptide cleavage, 20 min | Potency, µM (doses to about 57.5 µM), for the others: top-dose activity change, negative = active | ATP-dependent Clp protease proteolytic subunit (Bacillus subtilis (strain 168)), P80244 | AID 651965, 2013; active = well fitted falling curve with a large enough effect; inconclusive = small, poorly fitted or top-dose-only effect; inactive = no such curve, though single readings can be large or run the other way; note: the source files actives as falling curves though it sought activators and does not explain the sign; nearly all actives have a fitted effect of over 65% in size
Target sequence (P80244 whole entry, looked up): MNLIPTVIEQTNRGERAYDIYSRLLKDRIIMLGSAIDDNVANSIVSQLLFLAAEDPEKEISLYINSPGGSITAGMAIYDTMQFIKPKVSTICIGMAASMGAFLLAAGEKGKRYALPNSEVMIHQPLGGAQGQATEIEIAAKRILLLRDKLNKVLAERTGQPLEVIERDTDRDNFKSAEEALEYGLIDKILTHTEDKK
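Buffer: 100 mM Tris/HCl pH8, 100 mM KCl, 0.05% low protease BSA, 2.5% glycerol, 0.01% Tween-20. ClpP 10 microg/mL final; 20 min RT; delta FRET normalized to ADEP and DMSO controls.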
VP16 counter: VP16 counterscreen qHTS for inhibitors of ROR gamma transcriptional activity | Potency, µM (series often up to 53.6 µM), without a hit: at the highest dose activity, negative = inhibition, usual class: inhibitors | Drosophila S2 Gal4-VP16 UAS-luciferase, luminescence, 20 h | AID 2546, 2010 | 310,000 compounds, 3.5% hits;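 note: Gal4-VP16 expression switched on by copper sulfate through the metallothionein promoter; % is set by controls: 0 for no effect and ±100 for the full control effect; nearly all actives have a fitted effect of over 50% in size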
PINK1 modulator: A Quantitative High throughput Screen to Identify Chemical Modulators of PINK1 Expression; PINK1 immunofluorescence, high-content cytometry, 24 h; Potency, µM (doses to about 76.6 µM), inactives show at the highest dose activation (PINK1 increase), actives largely listed as activators; 410,000 compounds, 0.2% hits; AID 624263, 2012; active = well fitted activation curve with a large enough effect; inconclusive = small, poorly fitted or top-dose-only effect; cell line not stated here; note: % of control where 0% means no effect; nearly all actives have a fitted effect of over 65% in size
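Stable cell line, 250 cells/well, 12 h attachment; compounds pinned at 5 concentrations, 24 h; CCCP control. Fixed with nuclear dye, primary antibodies 12 h at 10 degrees C, secondary plus cell stain; laser-scanning cytometer read.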
An asterisk follows results filed as active; ? = inconclusive; nt = no result given; [ ] = dose if it differs, or a comment. Only some compounds are listed: those with a hit (about 8.1% of all), similar ones and a draw of the others. Unless noted, calls come from the whole dose curve; as a rule, active = well fitted curve in the direction sought with a large enough effect; inconclusive = small, poorly fitted or top-dose-only effect, or another doubt; inactive = no such curve, though single readings can be large; an effect the other way counts as inactive or inconclusive. Potency is the fitted concentration of half-maximal effect.

SMILES | Sfp PPTase inh | Epigenetic reg | RORg inh | ClpP mod | VP16 counter | PINK1 modulator
COc1cc(N2Cc3ccccc3C2)ccc1C=O | -3.5% | nt | 0.355µM* | nt | 0.398µM* | 0.0%
CCOC(=O)C(=Cc1ccc(F)cc1)C(=O)OCC | -7.3% | 1.2% | 10µM* | nt | ? | nt
COC(=O)c1cc2oc3ccccc3c2n1CC(=O)Nc1ccc(N(C)C)cc1 | nt | 0.0% | nt | -1.4% | nt | 0.5%
COc1ccc(-c2c(-c3ccc(O)cc3O)n[nH]c2C)cc1OC | -0.8% | -0.2% | -29.0% | -6.9% | 1.0% | ?
Cc1noc(NS(=O)(=O)c2ccc(NC(=O)CSc3nc4ccccc4s3)cc2)c1C | 50.1µM* | -1.8% | 21.6%[0.365 µM] | 0.6% | nt | 2.3%[38.3 µM]
COc1cccc(NC(=O)c2ccccc2OCC(=O)Nc2ccc(Br)cc2)c1 | nt | nt | nt | -12.7% | nt | 2.6%
Cc1oc(-c2cccc(Cl)c2)nc1CSc1nnc(C)n2c1cc1occc12 | nt | 2.7% | nt | ? | nt | -1.0%
CCn1c(COc2ccc3c(c2)OCO3)nnc1SCC(=O)c1ccccc1 | ? | 1.0% | 13.4% | -1.1% | 12.6µM* | -1.3%
O=C(CSCc1c(Cl)cccc1Cl)Nc1ccc2c(c1)OCCO2 | -5.9% | 0.0% | -1.8% | 15.8µM* | ? | 2.2%
Cc1cc(C)nc(N2CCCC(C(=O)NCCc3ccc(F)cc3)C2)n1 (stereo unspecified) | 18.7% | -2.0% | ? | 11.2µM* | 5.6% | -3.4%[38.3 µM]
COc1ccc2cc(CNCc3ccccc3Cl)c(N3CCCC(CO)C3)nc2c1 (stereo unspecified) | nt | nt | nt | nt | nt | -0.2%
O=C(O)C1=C(C2CCCCC2)C(=O)c2ccccc21 | nt | nt | nt | -1.1% | nt | -5.3%
Cc1ccc(-c2c(C(=O)N/N=C/c3ccsc3)nnn2-c2nonc2N)cc1 | 9.6% | nt | 7.08µM* | -2.4% | 20µM* | -0.6%
CCc1cccc(NC(=S)N2CCC(c3ccccc3)C2)c1 (stereo unspecified) | 3.8% | -0.3% | 7.08µM* | nt | 10µM* | 1.8%
NS(=O)(=O)c1ccc(-c2ccc(/C=N/NC(=O)c3ccccc3O)o2)cc1 | -25.2% | -0.9% | 3.55µM* | -6.9% | 17.8µM* | -0.9%
COc1ccc(NC(=O)CCN2CCN(CCO)CC2)c(OC)c1 | nt | -1.2% | nt | 1.4% | nt | 0.6%
Cc1ccc(Cl)cc1-n1ncc2c(NCCC3=CCCCC3)ncnc21 | nt | 5.5% | nt | -18.0% | nt | ?
CC1CN(c2cc(-c3ccccc3)c3ccccc3n2)CC(C)O1 (stereo unspecified) | -24.1% | -0.7% | 14.4% | 25.1µM* | 1.2% | 3.9%
COc1ccc(/C=N/Nc2cc(C)nc(-n3nc(C)cc3C)n2)cc1 | -7.4% | 13.7% | 0.316µM* | -4.3% | 0.355µM* | 5.7%
Cc1ccc(NC(/C=C/N(C)C)=C/C(=O)C(F)(F)F)c(C)c1 | 0.9% | 2.3% | 13.7% | nt | 1.2% | ?
CCC(NC(=S)NCc1ccc(F)cc1)c1ccc(C(C)C)cc1 (stereo unspecified) | 27.0% | nt | 2.82µM* | -0.5% | 3.98µM* | 15.8µM*
C=CS(=O)(=O)c1ccc(Oc2ccc(S(=O)(=O)C=C)cc2)cc1 | ? | 3.0% | 3.16µM* | -0.3% | 2.24µM* | 5.2%
COc1ccc(Cn2c(SCc3ccccc3C)nc3cc(OC)c(OC)cc3c2=N)cc1 | 1.26µM* | -1.2% | ? | nt | 22.4µM* | nt
COc1ccc(-c2c(-c3ccc(OC)c(C)c3O)n[nH]c2C)cc1 | 19.5% | nt | 11.2µM* | nt | 11.2µM* | -1.5%
COc1ccc(CCNC(=S)NCCc2c[nH]c3ccccc23)cc1 | 32.4% | -0.3% | 12.6µM* | -3.0% | ? | -1.0%
SMILES | Sfp PPTase inh | Epigenetic reg | RORg inh | ClpP mod | VP16 counter | PINK1 modulator
Oc1ccccc1/C=N/Nc1nc2ccccc2o1 | 10.9% | ? | 0.501µM* | nt | 3.98µM* | 3.9%
COc1ccc(N2CCN(c3ncnc4c3[nH]c3ccccc34)CC2)cc1 | -12.1% | 0.0% | ? | 0.3% | 7.08µM* | 5.8%
CCCCCCCCC(=O)N/N=C(\C)c1ccco1 | 13.2% | -1.0% | ? | 0.5% | 4.6% | 9.0%
c1ccc(-c2[nH]ncc2-c2ccnc3ccccc23)nc1 | 0.6% | nt | 2µM* | nt | 3.16µM* | nt
O=C(CCCn1c(=S)[nH]c2ccsc2c1=O)NCCc1ccccc1 | 2.0% | nt | ? | -3.7% | ? | 0.1%
CC(C)(C)c1ccc(C(=O)NCC(c2cccs2)S(=O)(=O)c2ccc(F)cc2)cc1 (stereo unspecified) | nt | 1.4% | nt | -2.5% | nt | 0.1%
Cc1ccc(N2C(=O)CC(NNc3nc4ccccc4s3)C2=O)cc1C (stereo unspecified) | 4.5% | -1.3% | ? | 12.6µM* | -7.8% | 10.9%
Cc1nnc(SCC(=O)N(C)c2c(N)n(Cc3ccccc3)c(=O)[nH]c2=O)n1Cc1ccccc1 | 3.7% | -0.5% | -14.3% | nt | -3.7% | -1.6%
Cc1ccc(CNc2oc(-c3ccc(COc4ccc(Cl)cc4)o3)nc2C#N)cc1 | nt | ? | nt | ? | nt | -1.7%
Cn1cnc(S(=O)(=O)N2CCCC(C(=O)NCc3ccccc3)C2)c1 (stereo unspecified) | nt | -2.6% | nt | 2.5% | nt | 0.0%
COc1cccc(C(=O)Nc2cccc3ccccc23)c1OC | -4.1% | nt | 44.8% | nt | 0.8% | -0.9%
COc1ccc(Oc2nc3c(C)cccn3c(=O)c2/C=C(\C#N)c2nc3ccccc3[nH]2)cc1 | nt | 3.98µM* | nt | 0.8% | nt | ?
Fc1ccc(C2C3=C(Nc4ncnn42)c2ccccc2OC3c2ccncc2)cc1 (stereo unspecified) | 11.9% | -3.5% | -19.3% | -24.9% | -0.4% | -0.1%
CCCOC(=O)c1c(N)sc2c1CCC2 | 50.1µM* | 0.6% | 4.4% | 0.1% | -0.6% | 0.6%
COc1ccc(-c2nc3c4ccccc4n(CC(=O)N4CCN(c5ccccc5OC)CC4)c(=O)n3n2)cc1 | nt | 3.5% | nt | -7.3% | nt | 5.3%
CN(C)c1ccc(C(CNS(=O)(=O)c2ccc3ccccc3c2)c2c[nH]c3ccccc23)cc1 (stereo unspecified) | 9.3% | 6.0% | 30.2% | -4.2% | 7.4% | 10.0%
Cc1cccc(-n2c(C)cc(/C=N/NC(=O)c3ccc(CN4CCOCC4)cc3)c2C)c1 | 1.1% | -2.2% | 10µM* | 0.1% | -4.4%[0.365 µM] | -0.1%[38.3 µM]
COc1ccc(NC(=S)NNc2ccc(S(=O)(=O)Nc3ccccc3C(=O)O)cc2[N+](=O)[O-])cc1 | 79.4µM* | -2.0% | -31.2% | 1.2% | -28.0% | 2.0%
Cc1ccc(CNC(=O)CSc2c3c(nc4cc(Cl)ccc24)CCCC3)o1 | 17.8µM* | ? | 2.7% | -3.1% | 1.3% | 7.2%
